These results are taken from PubChem BioAssay.

Test [1] in a line: growth inhibition of DIPG glioma cells, dose response, cell-based, SU-DIPG-XVII, MIPE5.0, CellTiter-Glo, qHTS (AID 1347060; cut-off not given, nearly all actives have AC50 up to about 26 µM;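 also: cells exposed to compound for 48 hours before viability readout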). Conditions: SU-DIPG-XVII viability, CellTiter-Glo ATP luminescence. (In general: Cellular ATP, detected with luciferase, serves as a proxy for viable cell number.)
Test [2] can be described thus: growth inhibition of DIPG glioma cells, dose response, cell-based, JHH-DIPG-1, MIPE4.0, CellTiter-Glo, qHTS (AID 1347062; cut-off not given, nearly all actives have AC50 up to about 27 µM;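 also: cells exposed to compound for two days before readout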). Conditions: JHH-DIPG-1 viability, CellTiter-Glo ATP luminescence.
The nature of test [3]: growth inhibition of DIPG glioma cells, dose response, cell-based, SU-DIPG-IV, MIPE4.0, CellTiter-Glo, qHTS (AID 1347063; cut-off not given, nearly all actives have AC50 up to about 30 µM;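 also: compound exposure lasted 48 hours before the viability readout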). The conditions noted are these: SU-DIPG-IV viability, CellTiter-Glo ATP luminescence.
Test [4] in a line: viability loss in pontine glioma line – cell-based, SU-DIPG-XXV, MIPE5.0, CellTiter-Glo, qHTS, dose response (AID 1347065; cut-off not given, nearly all actives have AC50 up to about 26 µM;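 also: cells exposed to compound for 48 hours before ATP readout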). Conditions: CellTiter-Glo ATP luminescence.
Test [5] is described as follows: JHH-DIPG-1 glioma cell viability, MIPE5.0 library, CellTiter-Glo luminescence, qHTS (AID 1347067; cut-off not given, nearly all actives have AC50 up to about 26 µM;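 also: cells exposed to compound for 48 hours before readout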). Conditions: JHH-DIPG-1 glioma viability, CellTiter-Glo ATP luminescence.
Test [6] in a line: SU-DIPG-XXV glioma cell viability, MIPE5.0 library, qHTS (AID 1347068; cut-off not given, nearly all actives have IC50 up to about 30 µM;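 also: cells exposed to compound for 48 hours before viability readout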). Background: Quantitative high-throughput screening tests each substance at several concentrations.
The nature of test [7]: modifiers of HSF1 nuclear foci, imaging, Selleck Cancer Library (AID 1347162; in the data active = plate-normalised HSF1 focus index below about 0.46). The conditions noted are these: human cells, at 10 µM; SSMD: measured here: HSF1 foci SSMD mean; cell count: measured here: cell number; plate-normalised HSF1 focus index: stronger effect = lower value.
Test [8] can be described thus: ovarian cancer cell viability with rucaparib, profiling panel, oncology-focused library, rucaparib conditional (AID 1508598). Conditions: patient-derived ovarian cancer cells, CellTiter-Glo viability, 144 h, stronger effect = lower value.
The nature of test [9]: SU-DIPG-VI glioma cell viability, MIPE4.0 library, CellTiter-Glo luminescence, qHTS (AID 1347066; cut-off not given, nearly all actives have AC50 up to about 30 µM;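 also: cells exposed to compound for 48 hours before readout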). The conditions noted are these: CellTiter-Glo ATP luminescence.
Test [10] can be described thus: sensitizers of A549 cells to miR-34 induction, primary screen, imaging, A549 dox-inducible miR-34, nuclei and caspase counts (AID 1347080;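 active = compounds whose cell count with miR-34 switched on is under 0.7 times the count with it off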). The conditions noted are these: A549 miR-34 inducible, Hoechst nuclei count, 48 h.
Test [11] can be described thus: survival rescue of mitochondrial mutant cells in low glucose, primary screen, MELAS cybrids, Rieske KO mouse fibroblasts, CellTiter-Glo (AID 1508586;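 active = mean z-score across replicates of 1.96 or higher in either the MELAS or the Rieske mutant cell line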;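 also: z relative to plate mean and SD of compound and empty wells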).
The mark [12] stands for this setting: stronger effect = lower value, cell number ratio, induced over uninduced.
Where [13] appears, read: measured here: relative caspase fold change +Dox/-Dox.
Where [14] appears, read: measured here: total cells with miR-34 induction, stronger effect = lower value.
[15] abbreviates: measured here: total cells without miR-34 induction.
[16] abbreviates: MELAS cybrid survival, CellTiter-Glo 48 h, stronger effect = higher value.
The mark [17] stands for this setting: Rieske KO mouse fibroblast survival, CellTiter-Glo 72 h.

Inconclusive results are not listed. The source made the active and inactive calls.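 The calls were made as follows, unless noted: active = normalized viability below 100% at a tested concentration; inactive = the rest.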

In general, AC50 refers to the midpoint of the concentration-response curve, whichever way the signal moves. What is called IC50 is the midpoint of a concentration-inhibition curve. Usually viability stands for a read-out of living cells in per cent, often relative to untreated cells.

Take `CC(C)C[C@H](NC(=O)CNC(=O)c1cc(Cl)ccc1Cl)B(O)O`: the AC50 in test [1] is 0.166 µM (active); in test [2] it was 0.166 µM (active); in test [3] it was 0.118 µM (active); in test [4], 0.0833 µM (active); in test [5] it was 0.263 µM (active). Moreover, in test [6], the IC50 was 0.105 µM (active). Besides, the SSMD in [7] is -0.17. In addition, the cell count in [7] turned out to be 6790. The plate-normalised HSF1 focus index in test [7] is 0.988 (inactive). Further, the viability in test [8] (at 0.000305 µM, OCI-C5x cells, with rucaparib 10 µM, 100% = cells with rucaparib alone) is 111% (inactive); in [8] (at 0.000305 µM, OCI-C5x cells, without rucaparib), 132% (inactive); in [8] (at 0.000305 µM, OCI-P5x cells, with rucaparib 20 µM, 100% = cells with rucaparib alone), 106% (inactive); in test [8] (at 0.000305 µM, OCI-P5x cells, without rucaparib), 121% (inactive); in [8] (at 0.00122 µM, OCI-C5x cells, with rucaparib 10 µM, 100% = cells with rucaparib alone), 112% (inactive); in test [8] (at 0.00122 µM, OCI-C5x cells, without rucaparib) it was 130% (inactive). Also, the viability is 106% (inactive) in test [8] (at 0.00122 µM, OCI-P5x cells, with rucaparib 20 µM, 100% = cells with rucaparib alone); 111% (inactive) in test [8] (at 0.00122 µM, OCI-P5x cells, without rucaparib); 126% (inactive) in test [8] (at 0.00488 µM, OCI-C5x cells, with rucaparib 10 µM, 100% = cells with rucaparib alone); 129% (inactive) in [8] (at 0.00488 µM, OCI-C5x cells, without rucaparib); 104% (inactive) in test [8] (at 0.00488 µM, OCI-P5x cells, with rucaparib 20 µM, 100% = cells with rucaparib alone); 116% (inactive) in test [8] (at 0.00488 µM, OCI-P5x cells, without rucaparib). Besides, the viability in test [8] (at 0.0195 µM, OCI-C5x cells, with rucaparib 10 µM, 100% = cells with rucaparib alone) was 122% (inactive); in test [8] (at 0.0195 µM, OCI-C5x cells, without rucaparib), 128% (inactive); in [8] (at 0.0195 µM, OCI-P5x cells, with rucaparib 20 µM, 100% = cells with rucaparib alone), 96.7% (active); in [8] (at 0.0195 µM, OCI-P5x cells, without rucaparib), 116% (inactive); in [8] (at 0.0781 µM, OCI-C5x cells, with rucaparib 10 µM, 100% = cells with rucaparib alone), 88.7% (active); in test [8] (at 0.0781 µM, OCI-C5x cells, without rucaparib) it was 103% (inactive). In addition, the viability in test [8] (at 0.0781 µM, OCI-P5x cells, with rucaparib 20 µM, 100% = cells with rucaparib alone) was 101% (inactive); in [8] (at 0.0781 µM, OCI-P5x cells, without rucaparib), 80.5% (active); in test [8] (at 0.313 µM, OCI-C5x cells, with rucaparib 10 µM, 100% = cells with rucaparib alone), 30.3% (active); in [8] (at 0.313 µM, OCI-C5x cells, without rucaparib), 22.4% (active); in test [8] (at 0.313 µM, OCI-P5x cells, with rucaparib 20 µM, 100% = cells with rucaparib alone), 22% (active); in test [8] (at 0.313 µM, OCI-P5x cells, without rucaparib) it was 4.33% (active). Moreover, the viability is 7.48% (active) in test [8] (at 1.25 µM, OCI-C5x cells, with rucaparib 10 µM, 100% = cells with rucaparib alone); 6.01% (active) in test [8] (at 1.25 µM, OCI-C5x cells, without rucaparib); 2.76% (active) in test [8] (at 1.25 µM, OCI-P5x cells, with rucaparib 20 µM, 100% = cells with rucaparib alone); 1.33% (active) in test [8] (at 1.25 µM, OCI-P5x cells, without rucaparib); 1.81% (active) in [8] (at 5 µM, OCI-C5x cells, with rucaparib 10 µM, 100% = cells with rucaparib alone); 1.62% (active) in [8] (at 5 µM, OCI-C5x cells, without rucaparib). The viability was 1.18% (active) in test [8] (at 5 µM, OCI-P5x cells, with rucaparib 20 µM, 100% = cells with rucaparib alone) and 0.837% (active) in test [8] (at 5 µM, OCI-P5x cells, without rucaparib).

As for `C[C@H]1[C@H](OC(=O)CCC(=O)O)O[C@@H]2O[C@@]3(C)CC[C@H]4[C@H](C)CC[C@@H]1[C@@]24OO3`, the AC50 in test [1] was 3.72 µM (active); in [2], 14.8 µM (active); in test [3], 3.72 µM (active); in test [4], 13.2 µM (active). Moreover, the outcome in test [9] was inactive.

Consider `NC(=O)N1CCC(CC(=O)N2CCC([C@H]3c4ncc(Br)cc4CCc4cc(Cl)cc(Br)c43)CC2)CC1`, for which the AC50 in test [1] is 18.6 µM (active); in [2], 23.5 µM (active); in [3], 18.7 µM (active); in test [4], 16.6 µM (active); in [9], 16.6 µM (active); in [5], 23.5 µM (active).

As to `NCC(=O)Nc1ccc(-n2nc(C(F)(F)F)cc2-c2ccc3c(ccc4ccccc43)c2)cc1`, the half-maximal activity concentration (AC50) in test [1] was 23.5 µM (active); in test [2], 23.5 µM (active); in [3] it was 20.9 µM (active); in [9], 20.9 µM (active); in test [5], 20.9 µM (active). Further, the fold change in test [10] (setting [12]) is 1.2 (inactive); in test [10] (setting [13]), 0.441. Also, the values for the cell count in [10] (setting [14]) and in test [10] (setting [15]) were 2160 and 1800, respectively. The z-score was -0.432 (inactive) in [11] (setting [16]) and -0.00325 in test [11] (setting [17]).

`CC(C)c1cnn2c(NCc3ccccc3)cc(NCCCCCCN)nc12`: the AC50 is 18.6 µM (active) in [1]; 20.9 µM (active) in test [2]; 18.7 µM (active) in test [3]; 18.6 µM (active) in test [4]; 23.5 µM (active) in test [9]; 26.3 µM (active) in test [5]. In addition, in [6], the IC50 was 23.5 µM (active). Besides, the fold change was 0.98 (inactive) in test [10] (setting [12]) and 0.679 in [10] (setting [13]). Besides, the cell count in test [10] (setting [14]) amounted to 7920; in [10] (setting [15]), 8080. Further, the z-score in test [11] (setting [16]) was -0.424 (inactive); in test [11] (setting [17]), -0.75.
